From PubChem BioAssay (Tox21) come the findings set out here.

Values joined by “and” are separate entries in the source; they are usually repeats but may differ in a detail not shown here. Equal values may be shown once. Records with an inconclusive call do not appear. Some compounds were tested as several samples or in several runs, with calls that do not always agree. Active and inactive are the calls of the source. Unless noted, calls come from the whole dose curve; as a rule, active = well fitted curve in the direction sought with a large enough effect in the repeat runs; inconclusive = weak or mixed curves; inactive = no such curve, though single readings can be large; an effect the other way counts as inactive or inconclusive.

A short description of assay [1]: qHTS assay to identify aromatase inhibitors - cell viability counter screen (AID 743084).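 Note: cells stimulated with testosterone during compound exposure; nearly all actives have a fitted effect of over 55% in size.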 Note: potency is the fitted concentration of half-maximal effect. On the technique in general: Quantitative high-throughput screening tests each substance at several concentrations.
The target in assay [2] is Aryl hydrocarbon receptor (Homo sapiens) (UniProt P35869). Description: qHTS assay to identify small molecule that activate the aryl hydrocarbon receptor (AhR) signaling pathway (AID 743085).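 For activation: HG2L7.5c1 human HepG2 liver cells with stably integrated DRE-driven firefly reporter; series mostly up to about 70 µM.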 Note: nearly all actives have a fitted effect of over 15% in size. Note: potency is the fitted concentration of half-maximal effect. The essentials:
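A multiplexed format paired cell viability (CellTiter-Fluor fluorescence) with AhR-dependent luciferase output (ONE-Glo luminescence) in the same wells of HepG2 DRE-luc cells after 24 h compound exposure at 37C.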

Assay [3] addresses Peroxisome proliferator-activated receptor gamma (Homo sapiens) (UniProt P37231). Briefly: qHTS assay to identify small molecule agonists of the peroxisome proliferator-activated receptor gamma (PPARg) signaling pathway (AID 743094; active = well fitted activation curve with a large enough effect in the signal ratio in the repeat runs, not every such curve was filed as active; the % refers to the signal ratio). In short, it runs like this: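 GeneBLAzer PPARg UAS-bla HEK293H cells carrying a stably integrated beta-lactamase reporter were pre-incubated 5 h at 37C, then exposed to compounds in DMSO for 17 h at 37C; LiveBLAzer B/G FRET substrate was added for 1 h at room temperature and fluorescence read.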

A short description of assay [4]: qHTS assay to identify small molecule antagonists of the peroxisome proliferator-activated receptor gamma (PPARg) signaling pathway - cell viability counter screen (AID 743194). Note: nearly all actives have a fitted effect of over 55% in size. In short, it runs like this:
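Cytotoxicity counter screen in PPARg-bla HEK293H cells, same wells as reporter assay. Compounds plus 50 nM rosiglitazone (final) for 17 h at 37 C, then viability read by CellTiter-Glo luminescence.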

Assay [5] is described as follows: qHTS assay for small molecule agonists of the antioxidant response element (ARE) signaling pathway (AID 743202; active = well fitted activation curve with a large enough effect in the signal ratio in the repeat runs, not every such curve was filed as active; the % refers to the signal ratio; note: potency is the fitted concentration of half-maximal effect). The essentials: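 ARE-bla HepG2 cells (beta-lactamase reporter under the antioxidant response element), plated 5 hours, then exposed to compounds 16 hours at 37 C. LiveBLAzer B/G FRET substrate added for 2 hours at room temperature; fluorescence intensity read.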

Assay [6] can be described thus: qHTS assay for small molecule agonists of the antioxidant response element (ARE) signaling pathway - cell viability counter screen (AID 743203; calls by dose curve; note: nearly all actives have a fitted effect of over 55% in size; note: potency is the fitted concentration of half-maximal effect). The essentials:
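CellSensor ARE-bla HepG2 cells, 2,000 per well, rested 5 hrs at 37C/5% CO2, then exposed to compound in DMSO for 16 hrs; viability read as CellTiter-Glo luminescence after 30 min at room temperature, in the reporter wells.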

Assay [7] can be described thus: qHTS assay for small molecule activators of the heat shock response signaling pathway - cell viability counter screen (AID 743209). Note: nearly all actives have a fitted effect of over 50% in size. In short, it runs like this:
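CellSensor HSE-bla HeLa cells, plated overnight at 37 C/5% CO2, were exposed to compounds in DMSO for 5 h at 37 C. Viability was then read in the same wells by CellTiter-Glo luminescence after 30 min at room temperature.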

Assay [8] in a line: qHTS assay for small molecule activators of the heat shock response signaling pathway (AID 743210; active = well fitted activation curve with a large enough effect in the signal ratio in the repeat runs, with a control signal flat, not every such curve was filed as active; the % refers to the signal ratio; note: series mostly up to about 63 µM). The essentials:
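HSE-bla HeLa cells (beta-lactamase reporter under heat shock response elements), plated overnight, then exposed to compounds 5 h at 37 C; LiveBLAzer B/G FRET substrate added, 2.5 h at room temperature, fluorescence intensity read.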

The target of assay [9] is Peroxisome proliferator-activated receptor gamma (Homo sapiens) (UniProt P37231). Description: qHTS assay to identify small molecule antagonists of the peroxisome proliferator-activated receptor gamma (PPARg) signaling pathway (AID 743191; calls by dose curve; note: series mostly up to about 63 µM; nearly all actives have a fitted effect of over 30% in size). In short, it runs like this:
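GeneBLAzer PPARg UAS-bla HEK293H cells, 5 h post-plating, exposed to compounds 17 h at 37C. LiveBLAzer B/G FRET substrate added for 1 h at room temperature; beta-lactamase reporter read by fluorescence intensity.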

Assay [10] can be described thus: qHTS assay to identify small molecule that activate the aryl hydrocarbon receptor (AhR) signaling pathway - cell viability counter screen (AID 743086).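 For viability change, negative = cytotoxic: HepG2 liver cells carrying the AhR DRE luciferase reporter; series mostly up to about 70 µM.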 Note: nearly all actives have a fitted effect of over 45% in size. Note: potency is the fitted concentration of half-maximal effect. In short, it runs like this: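 HepG2-AhR-luc (HG2L7.5c1) cells, 4000/well, treated 24 h at 37 C with compound; viability measured as CellTiter-Fluor fluorescence after 30 min in the same wells as the luciferase read.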
% is set by controls: 0 for no effect and ±100 for the full control effect.

Chain of Aryl hydrocarbon receptor (Homo sapiens) (P35869 whole entry, looked up): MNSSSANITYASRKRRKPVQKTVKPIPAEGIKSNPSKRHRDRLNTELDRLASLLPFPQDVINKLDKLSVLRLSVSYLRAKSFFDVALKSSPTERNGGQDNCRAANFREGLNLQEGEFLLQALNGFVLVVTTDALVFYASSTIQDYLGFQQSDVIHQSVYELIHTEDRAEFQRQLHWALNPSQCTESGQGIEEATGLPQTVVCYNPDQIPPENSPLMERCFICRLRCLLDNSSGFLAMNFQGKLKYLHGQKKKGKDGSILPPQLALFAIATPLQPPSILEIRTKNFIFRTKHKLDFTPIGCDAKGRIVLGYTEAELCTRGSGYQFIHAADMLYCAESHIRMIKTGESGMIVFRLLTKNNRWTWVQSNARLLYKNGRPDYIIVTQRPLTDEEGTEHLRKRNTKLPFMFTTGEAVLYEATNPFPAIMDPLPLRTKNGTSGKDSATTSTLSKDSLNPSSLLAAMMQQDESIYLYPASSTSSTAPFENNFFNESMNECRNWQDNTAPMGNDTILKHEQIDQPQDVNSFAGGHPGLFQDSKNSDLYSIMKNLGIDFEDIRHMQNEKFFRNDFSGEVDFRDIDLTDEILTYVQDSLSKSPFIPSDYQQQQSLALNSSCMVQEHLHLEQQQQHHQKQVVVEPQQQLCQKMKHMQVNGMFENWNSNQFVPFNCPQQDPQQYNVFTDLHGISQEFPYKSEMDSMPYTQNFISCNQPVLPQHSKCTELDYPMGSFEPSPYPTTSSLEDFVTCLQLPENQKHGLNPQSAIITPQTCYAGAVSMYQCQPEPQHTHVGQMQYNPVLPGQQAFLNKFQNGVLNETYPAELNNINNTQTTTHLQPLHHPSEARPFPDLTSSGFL
Chain of Peroxisome proliferator-activated receptor gamma (Homo sapiens) (P37231 whole entry, looked up): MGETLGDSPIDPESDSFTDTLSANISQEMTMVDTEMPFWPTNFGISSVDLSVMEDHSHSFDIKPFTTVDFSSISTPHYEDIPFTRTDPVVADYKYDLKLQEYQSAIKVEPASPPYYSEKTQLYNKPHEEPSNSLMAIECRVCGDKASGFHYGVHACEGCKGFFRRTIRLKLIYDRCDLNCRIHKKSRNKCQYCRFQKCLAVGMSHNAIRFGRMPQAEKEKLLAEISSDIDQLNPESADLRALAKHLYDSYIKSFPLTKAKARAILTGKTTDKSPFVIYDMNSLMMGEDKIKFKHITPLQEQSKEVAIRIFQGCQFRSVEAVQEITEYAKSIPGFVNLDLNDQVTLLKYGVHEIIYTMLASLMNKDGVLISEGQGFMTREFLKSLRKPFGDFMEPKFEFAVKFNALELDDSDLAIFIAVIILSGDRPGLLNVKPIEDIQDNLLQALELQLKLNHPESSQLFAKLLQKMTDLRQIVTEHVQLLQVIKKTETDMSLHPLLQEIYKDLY

In the case of `CCOC(=O)Cc1cccc2ccccc12`, the Potency entry in assay [1], in assay [2], in [3], in assay [4], in [5] and in assay [6] was “inactive” throughout. Further, the Potency result in assay [7] is “inactive”.
`O=C1OC(=O)C2C3C=CC(C3)C12` (stereo not drawn): the Potency entry in [1], in assay [2], in assay [3], in [4], in assay [6] and in [7] was “inactive” in each case. Further, the Potency entry in assay [8] was “inactive”.
In the case of `CC(C)(COC(=O)c1ccccc1)COC(=O)c1ccccc1`, the Potency entry in [1], in assay [2], in assay [3], in assay [9], in assay [4] and in assay [5] was “inactive” each time. In addition, the Potency result in assay [6], in assay [7] and in assay [8] was “inactive” each time.
With `CCc1c(C(=O)NN2CCCCC2)nn(-c2ccc(Cl)cc2Cl)c1-c1ccc(Br)cc1`, the Potency result in [1], in [2], in assay [10] and in assay [7] was “inactive” throughout.
For `NCCCN1CCOCC1`, the Potency result in assay [1], in [2], in [3], in [4], in [6] and in assay [7] was “inactive” each time. In addition, in assay [8], the Potency result was “inactive”.
As for `Cc1oc2c(NC(=O)c3c(Cl)cccc3Cl)cccc2c1C(C)(C)O`, the Potency entry in [1], in assay [10], in [4], in assay [7] and in assay [8] was “inactive” in each case. Besides, the Potency in [2] is 8.63 µM (active).
For `CC(C)=CCC/C(C)=C/CC/C(C)=C/CO`, the Potency entry in assay [1], in assay [2], in assay [10], in assay [4] and in assay [6] was “inactive” throughout.
Consider `c1ccc(C(O[C@H]2CCCN(CCc3ccc4c(c3)OCO4)C2)c2ccccc2)cc1`, for which the Potency entry in assay [1], in [10], in [4] and in [7] was “inactive” each time. Further, the Potency in assay [2] is 26.6 µM (active).
Turning to `O=C(Nc1ccc(S(=O)(=O)N2CCOCC2)cc1)c1cc(Cl)ccc1NS(=O)(=O)c1ccc(Cl)s1`, the Potency entry in [1], in assay [2], in assay [10] and in assay [7] was “inactive” in each case. In addition, in assay [6], the Potency was 13.3 µM (active).
Regarding `C/C=C/C(=O)CC`, the Potency result in [1], in assay [2] and in assay [10] was “inactive” in each case. The activation in [5] is -1.61% [at 18.1 µM] (inactive); in assay [8] it was -0.278% [at 13.2 µM] (inactive). Moreover, the viability change, negative = cytotoxic in assay [6] was 0.863% [at 18.1 µM] (inactive). In addition, the activity change, negative = cytotoxicity in [7] was 2.01% [at 13.2 µM] (inactive).
Consider `CC[N+](C)(CC)CCOC(=O)C(O)(c1ccccc1)C1CCCCC1` (stereo not drawn), for which the Potency entry in [1], in [2], in assay [3], in assay [4], in assay [5] and in [6] was “inactive” in each case. Moreover, the Potency entry in assay [7] and in [8] was “inactive” in each case.
On to `ClCCOCCOCCCl`, for which the Potency result in assay [1], in assay [2], in assay [3], in assay [4], in assay [5] and in assay [6] was “inactive” throughout. Moreover, the Potency result in assay [7] and in assay [8] was “inactive” throughout.
Turning to `CCCCC(=O)OCC(=O)[C@H]1[C@H](C)C[C@H]2[C@@H]3C[C@H](F)C4=CC(=O)C=C[C@]4(C)[C@@]3(F)[C@@H](O)C[C@@]21C`, the Potency entry in assay [1], in assay [2], in [3], in assay [4], in assay [5] and in assay [6] was “inactive” in each case. For the same molecule, the Potency entry in assay [7] is “inactive”.
In the case of `CCCCCCCCCCCc1ccccc1`, the Potency entry in [1], in assay [2], in assay [3], in assay [9], in assay [4] and in [5] was “inactive” each time. The Potency entry in assay [6], in assay [7] and in assay [8] was “inactive” throughout.
Consider `Nc1ccc(S(=O)(=O)Nc2ccccc2)cc1`, for which the Potency result in assay [1], in assay [2], in assay [3], in assay [4], in assay [5] and in assay [6] was “inactive” throughout. In assay [7], the Potency entry was “inactive”.
Take `OCCN1CCN(CCCN2c3ccccc3C=Cc3ccccc32)CC1`: the Potency in assay [1] was 29.8 µM (active) and inactive; in assay [10] it was 10.6 µM (active) and 26.6 µM (active). Also, the Potency result in assay [2], in assay [5], in assay [6] and in assay [7] was “inactive” throughout.
On to `CC(C)OC(=O)C(C)N(C(=O)c1ccccc1)c1ccc(F)c(Cl)c1` (stereo not drawn), for which the Potency entry in [1], in assay [2], in [3], in assay [9], in assay [4] and in assay [6] was “inactive” each time. For the same molecule, the Potency result in [7] and in [8] was “inactive” throughout.
`CN1CCN(C(c2ccccc2)c2ccccc2)CC1`: the Potency entry in assay [1], in assay [2], in assay [3], in assay [4], in [5] and in assay [6] was “inactive” in each case. Further, the Potency result in assay [7] and in [8] was “inactive” in each case.
On to `NC(=O)C(c1ccccc1)(c1ccccc1)[C@@H]1CCN(CCc2ccc3c(c2)CCO3)C1`, for which the Potency result in assay [1], in [2], in assay [3], in assay [4], in [6] and in assay [7] was “inactive” throughout. The Potency result in assay [8] is “inactive”.
Turning to `Cn1c(=O)cc(Oc2ccc(F)cc2F)c2cnc(NCC(C)(C)O)nc21`, the Potency entry in assay [1], in [2], in [3], in assay [4] and in [6] was “inactive” throughout. In addition, in [5], the Potency was 30.6 µM (active).
Consider `CN(C)C(=O)NC1(c2ccccc2)CCN(CC[C@@]2(c3ccc(F)c(F)c3)CN(C(=O)c3ccccc3)CCO2)CC1`, for which the Potency result in assay [1], in assay [2], in assay [9], in assay [4], in assay [5] and in assay [6] was “inactive” each time. For the same molecule, the Potency entry in assay [7] and in assay [8] was “inactive” in each case.
Turning to `CCN(CC)CCOC(=O)C(c1ccccc1)C1CCCCC1` (stereo not drawn), the Potency result in assay [1], in assay [10], in [3], in assay [9], in [5] and in [6] was “inactive” each time. For the same molecule, in assay [7], the Potency result was “inactive”.
Take `CCC(=O)O[C@]1(C(=O)CCl)[C@@H](C)C[C@H]2[C@@H]3CCC4=CC(=O)C=C[C@]4(C)[C@@]3(F)[C@@H](O)C[C@@]21C`: the Potency result in assay [1], in assay [10], in assay [3], in [9], in assay [4] and in [6] was “inactive” in each case. For the same molecule, the Potency result in assay [7] and in assay [8] was “inactive” throughout.
Turning to `CNCCCCOc1ccccc1Cc1ccccc1`, the Potency result in [1], in [2], in assay [4], in assay [7] and in [8] was “inactive” throughout. Also, the Potency in assay [6] is 29.8 µM (active).
With `CCCCCC[C@@H](O)C/C=C\CCCCCCCC(=O)OC`, the Potency result in [1], in assay [10], in assay [3], in [4], in assay [5] and in assay [6] was “inactive” throughout. For the same molecule, the Potency entry in assay [7] and in [8] was “inactive” in each case.
